The results in this text go back to PubChem BioAssay.

A number with no mark means an inactive call. For part of these data: Measured potencies and affinities stand elsewhere. Calls of active or inactive are those of the source. Unless noted, how the calls were made is not given here.

The nature of test [1]: antimalarial activity against Dd2 strain (AID 2302;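 active means growth inhibition above 50% at the single 2 µM test dose, taken to imply half-maximal potency below 2 µM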;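 further: 0% = DMSO untreated growth and 100% = chloroquine plus artemisinin killed control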). The note with it: P. falciparum Dd2 in RBCs, LDH growth readout, 72 h; at 2 µM; stronger effect = higher value.
Test [2] is described as follows: HepG2 cytotoxicity, primary screen, cytotoxicity control for P. falciparum antimalarial project, cell-based, ATP luminescence (AID 2303;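 active means inhibition above 50%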;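 further: 0% = DMSO wells and 100% = digitonin-killed cells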). The settings on record: HepG2 viability, 24-48 h, at 10 µM, stronger effect = higher value.
The target of test [3] is L-lactate dehydrogenase (Plasmodium falciparum (isolate CDC / Honduras)) (UniProt Q27743). Description: PfLDH activity inhibition – cell lysate, 3D7 strain, counter-screen for P. falciparum growth inhibition project (AID 2304).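 Further: 0% = vehicle and 100% = reference inhibitor.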 The note with it: P. falciparum 3D7 crude extract, LDH APAD/NBT absorbance; at 2 µM; stronger effect = higher value. (In general: The purpose of a counterscreen is to sort out artefacts and off-target activity.)

Test [4] can be described thus: inhibition of 3D7 malaria parasite growth – strain 3D7 (AID 2306).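 Further: 0% = DMSO wells and 100% = chloroquine plus artemisinin control wells.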 The note with it: P. falciparum 3D7 erythrocytic growth, LDH absorbance, 72 h; at 2 µM; stronger effect = higher value.
In test [5] the target is Calcium-dependent protein kinase 1 (Plasmodium falciparum (isolate 3D7)) (UniProt P62344). Description: PfCDPK1 kinase inhibitors, biochemical, TCAMS library (AID 1159585; cut-off not given, nearly all actives have IC50 up to about 0.98 µM;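 further: inhibitors leave more ATP so luminescence rises with inhibition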). The settings on record: recombinant PfCDPK1, Kinase-Glo ATP depletion luminescence.
The target in test [6] is Plasmodium falciparum protein kinase 6 (PK6, PF3D7_1337100) (UniProt Q8IDW1). Description: PfPK6 kinase inhibitors, biochemical, TCAMS library (AID 1159586). The note with it: recombinant PfPK6, Kinase-Glo ATP depletion luminescence.
In test [7] the target is Protein kinase 7 (PK7), Plasmodium falciparum 3D7 (PF3D7_0213400) (UniProt Q7YTF7). Description: inhibition of Plasmodium PK7 catalytic activity – biochemical, TCAMS antimalarial set, Kinase-Glo luminescence (AID 1159587). The settings on record: recombinant PfPK7, Kinase-Glo ATP depletion luminescence. Background: In Kinase-Glo more light means more ATP remaining.
Test [8] deals with Calcium-dependent protein kinase 4 (Plasmodium falciparum (isolate 3D7)) (UniProt Q8IBS5). Description: PfCDPK4 kinase inhibitors, biochemical, TCAMS library (AID 1159588; cut-off not given, nearly all actives have IC50 up to about 0.91 µM). The settings on record: recombinant PfCDPK4, Kinase-Glo ATP depletion luminescence.
Chain of Calcium-dependent protein kinase 4 (Plasmodium falciparum (isolate 3D7)) (Q8IBS5 whole entry, looked up): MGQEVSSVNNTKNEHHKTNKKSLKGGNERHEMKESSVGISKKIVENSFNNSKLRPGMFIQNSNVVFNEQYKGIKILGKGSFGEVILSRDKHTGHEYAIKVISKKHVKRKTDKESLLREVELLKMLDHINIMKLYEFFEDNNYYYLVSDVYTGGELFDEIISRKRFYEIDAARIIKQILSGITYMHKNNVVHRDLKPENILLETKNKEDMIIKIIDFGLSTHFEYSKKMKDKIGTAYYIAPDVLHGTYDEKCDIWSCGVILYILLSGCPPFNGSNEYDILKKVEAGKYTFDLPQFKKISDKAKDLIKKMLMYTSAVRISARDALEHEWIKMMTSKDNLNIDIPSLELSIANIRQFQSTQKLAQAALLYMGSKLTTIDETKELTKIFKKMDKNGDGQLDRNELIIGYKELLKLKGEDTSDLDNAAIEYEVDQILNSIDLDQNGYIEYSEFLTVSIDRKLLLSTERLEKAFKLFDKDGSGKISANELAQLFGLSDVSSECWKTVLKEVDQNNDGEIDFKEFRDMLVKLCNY

Chain of Plasmodium falciparum protein kinase 6 (PK6, PF3D7_1337100) (Q8IDW1 1-305): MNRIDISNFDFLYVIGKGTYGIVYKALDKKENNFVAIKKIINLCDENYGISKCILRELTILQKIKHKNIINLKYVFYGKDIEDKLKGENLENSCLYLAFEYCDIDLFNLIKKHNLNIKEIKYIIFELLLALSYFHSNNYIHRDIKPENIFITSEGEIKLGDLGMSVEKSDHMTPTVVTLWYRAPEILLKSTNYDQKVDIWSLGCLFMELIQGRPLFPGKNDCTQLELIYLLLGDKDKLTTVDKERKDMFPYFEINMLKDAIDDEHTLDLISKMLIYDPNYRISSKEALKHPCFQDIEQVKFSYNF
Chain of Calcium-dependent protein kinase 1 (Plasmodium falciparum (isolate 3D7)) (P62344 whole entry, looked up): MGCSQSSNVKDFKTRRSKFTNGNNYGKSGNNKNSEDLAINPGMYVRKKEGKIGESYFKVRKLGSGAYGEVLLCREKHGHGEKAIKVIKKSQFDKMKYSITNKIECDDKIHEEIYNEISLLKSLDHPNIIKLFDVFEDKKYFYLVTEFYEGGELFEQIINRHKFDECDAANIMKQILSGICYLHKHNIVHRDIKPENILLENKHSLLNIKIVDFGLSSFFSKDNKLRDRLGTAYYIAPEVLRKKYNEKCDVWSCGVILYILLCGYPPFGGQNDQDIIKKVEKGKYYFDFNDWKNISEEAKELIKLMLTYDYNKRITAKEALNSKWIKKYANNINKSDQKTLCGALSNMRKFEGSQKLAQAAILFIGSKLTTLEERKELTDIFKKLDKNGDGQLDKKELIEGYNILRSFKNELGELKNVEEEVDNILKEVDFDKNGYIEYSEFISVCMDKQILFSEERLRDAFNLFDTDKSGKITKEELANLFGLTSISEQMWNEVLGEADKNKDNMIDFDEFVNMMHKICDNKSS
Chain of Protein kinase 7 (PK7), Plasmodium falciparum 3D7 (PF3D7_0213400) (Q7YTF7 1-343): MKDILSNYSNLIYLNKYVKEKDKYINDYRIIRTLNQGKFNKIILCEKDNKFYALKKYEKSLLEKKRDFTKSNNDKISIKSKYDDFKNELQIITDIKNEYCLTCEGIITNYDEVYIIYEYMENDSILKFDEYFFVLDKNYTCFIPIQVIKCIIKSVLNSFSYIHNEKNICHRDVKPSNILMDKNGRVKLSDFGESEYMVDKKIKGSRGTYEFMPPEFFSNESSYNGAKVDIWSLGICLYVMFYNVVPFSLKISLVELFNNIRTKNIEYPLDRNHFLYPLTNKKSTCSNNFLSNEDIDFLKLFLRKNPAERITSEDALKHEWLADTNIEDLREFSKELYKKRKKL
Chain of L-lactate dehydrogenase (Plasmodium falciparum (isolate CDC / Honduras)) (Q27743 whole entry, looked up): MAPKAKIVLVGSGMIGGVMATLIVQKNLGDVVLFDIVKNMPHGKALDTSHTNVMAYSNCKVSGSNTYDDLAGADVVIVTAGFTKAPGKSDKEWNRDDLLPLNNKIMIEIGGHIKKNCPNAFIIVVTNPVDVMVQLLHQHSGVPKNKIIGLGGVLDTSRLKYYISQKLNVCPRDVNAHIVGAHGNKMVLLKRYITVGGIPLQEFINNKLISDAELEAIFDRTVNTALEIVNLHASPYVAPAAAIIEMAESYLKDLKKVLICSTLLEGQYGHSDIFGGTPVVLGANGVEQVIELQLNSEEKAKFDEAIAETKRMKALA

Broadly, the inhibition is the drop in the measured response relative to a control, in per cent. On to `CC(C)(C)[C@@H](Nc1ccc(C#N)c2ccccc12)C(=O)NC1(Cc2ccc(O)cc2)CCCC1`, for which the growth inhibition in test [1] was 74% (active); in test [4], 90% (active). Also, the inhibition in test [2] was 14%; in test [3], 0%. The result in test [5], in test [6], in test [7] and in test [8] was inactive.
As to `Cc1ccc(Cc2c(C)nc3nc(N)nc(N)c3c2C)cc1`, the growth inhibition was 1% in test [1] and 93% (active) in test [4]. Further, the inhibition in test [2] is 60% (active); in test [3], 5%. Moreover, the outcome in test [5], in test [6], in test [7] and in test [8] was inactive.
Take `O=C(Nc1ccnc2ccccc12)NC1CCN(Cc2ccccc2)CC1`: the growth inhibition in test [1] is 43%; in test [4], 96% (active). The inhibition in test [2] is 18%; in test [3], 5%. Besides, the outcome in test [5], in test [6], in test [7] and in test [8] was inactive.
Turning to `Cc1ccccc1C1CCN(c2ncc(C(=O)NC3CC3)cc2Cl)CC1`, the growth inhibition in test [1] and in test [4] was 96% (active) in each case. Moreover, the inhibition in test [2] was 22%; in test [3], -1%. The result in test [5], in test [6], in test [7] and in test [8] was inactive.
`Oc1cc(Nc2ccnc3ccc(I)cc23)c(F)cc1Cl`: the growth inhibition in test [1] was 13%; in test [4], 95% (active). The results for the inhibition in test [2] and in test [3] were 20% and 0%, respectively. Also, the result in test [5], in test [6], in test [7] and in test [8] was inactive.
For the compound `COC(=O)C(C)NCC(=O)c1ccccc1` (stereo not drawn), the growth inhibition in test [1] is 23%; in test [4], 97% (active). For the same compound, the figures for the inhibition in test [2] and in test [3] were 5% and 4%, respectively. The outcome in test [5], in test [6], in test [7] and in test [8] was inactive.
`COc1ccccc1Cn1ccnc1SCC(=O)Nc1cccc(C(F)(F)F)c1`: the figures for the growth inhibition in test [1] and in test [4] were 73% (active) and 86% (active), respectively. Moreover, the inhibition in test [2] is -6%; in test [3], -2%. Also, the result in test [5], in test [6], in test [7] and in test [8] was inactive.
Take `CCOC(=O)C(Oc1ccc2ccccc2c1)C(=O)OCC`: the values for the growth inhibition in test [1] and in test [4] were 0% and 98% (active), respectively. Also, the inhibition is 8% in test [2] and -4% in test [3]. Also, the result in test [5], in test [6], in test [7] and in test [8] was inactive.
Regarding `Cn1nccc1C(=O)NCCNCc1ccc(-c2ccc(-c3nc4ccc(F)cc4[nH]3)cc2)cc1`, the growth inhibition in test [1] is 98% (active); in test [4], 101% (active). Besides, the inhibition in test [2] was 28%; in test [3], -5%. Besides, the outcome in test [5], in test [6], in test [7] and in test [8] was inactive.
Turning to `CCCCCCNC(=O)C1Cc2c([nH]c3cc(Cl)ccc23)C2(CCN(Cc3ccccc3)CC2)N1` (stereo not drawn), the growth inhibition is 56% (active) in test [1] and 90% (active) in test [4]. In addition, the inhibition is 21% in test [2] and 2% in test [3]. Moreover, the outcome in test [5], in test [6], in test [7] and in test [8] was inactive.
In the case of `O=C(Nc1ccc(N2CCCN(Cc3cccc(F)c3)CC2)cc1)c1ccc(F)cc1`, the growth inhibition is 95% (active) in test [1] and 96% (active) in test [4]. Besides, the inhibition was 0% in test [2] and 3% in test [3]. In addition, the result in test [5], in test [6], in test [7] and in test [8] was inactive.
Consider `CC(=NN=C(N)N)c1ccc2ccc3ccccc3c2c1`, for which the growth inhibition in test [1] was 23%; in test [4], 97% (active). The inhibition was 14% in test [2] and -7% in test [3]. Also, the outcome in test [5], in test [6], in test [7] and in test [8] was inactive.
Turning to `COc1ccc(CNCc2cccc(-c3ccc(-c4nc5c(C)cccc5[nH]4)cc3)c2)cc1`, the results for the growth inhibition in test [1] and in test [4] were 70% (active) and 101% (active), respectively. Further, the values for the inhibition in test [2] and in test [3] were 23% and 7%, respectively. The outcome in test [5], in test [6], in test [7] and in test [8] was inactive.
In the case of `Cn1cc(CN2CCCC(COC(c3ccc(F)cc3)c3ccc(F)cc3)C2)cn1` (stereo not drawn), the growth inhibition in test [1] is 100% (active); in test [4], 98% (active). Besides, the inhibition is 15% in test [2] and 4% in test [3]. Also, the outcome in test [5], in test [6], in test [7] and in test [8] was inactive.
Take `OC(CNc1ccnc(Nc2cccc(Cl)c2)n1)c1ccccc1C(F)(F)F` (stereo not drawn): the growth inhibition in test [1] was 36%; in test [4] it was 95% (active). In addition, the inhibition in test [2] is 40%; in test [3], 0%. In addition, the outcome in test [5], in test [6], in test [7] and in test [8] was inactive.
As to `Cn1cnc(CCNC(=O)c2ccc(-c3cccc(-c4nc5ccc(F)cc5[nH]4)c3)cc2)c1`, the growth inhibition was 24% in test [1] and 100% (active) in test [4]. Besides, the figures for the inhibition in test [2] and in test [3] were 23% and -5%, respectively. For the same compound, the result in test [5], in test [6], in test [7] and in test [8] was inactive.
Consider `COc1ccc(C2CCN(CCCCNC(=O)c3ccc(NC(=O)c4ccc(Cl)cc4)cc3)C2)c(OC)c1` (stereo not drawn), for which the figures for the growth inhibition in test [1] and in test [4] were -1% and 84% (active), respectively. Moreover, the inhibition was 18% in test [2] and 2% in test [3]. Moreover, the outcome in test [5], in test [6], in test [7] and in test [8] was inactive.
Consider `O=S(=O)(/C=C/c1ccccc1)N(Cc1ccc(-c2ccc(CNCCOc3ccccc3)cc2)cc1)CC1CCCCN1` (stereo not drawn), for which the growth inhibition was 95% (active) in test [1] and 99% (active) in test [4]. Further, the inhibition in test [2] is 99% (active); in test [3], 4%. Moreover, the outcome in test [5], in test [6], in test [7] and in test [8] was inactive.
With `CNCc1ccc(-c2ccc3ccnc(N)c3c2)cc1`, the growth inhibition was 98% (active) in test [1] and 94% (active) in test [4]. For the same compound, the inhibition is 46% in test [2] and 5% in test [3]. Further, the outcome in test [5], in test [6], in test [7] and in test [8] was inactive.
Regarding `Oc1cccc(-c2nc(-c3ccccc3)c(-c3ccc(Oc4ccc(-c5[nH]c(-c6cccc(O)c6)nc5-c5ccccc5)cc4)cc3)[nH]2)c1`, the growth inhibition is 96% (active) in test [1] and 91% (active) in test [4]. Besides, the inhibition is 6% in test [2] and 0% in test [3]. Further, the outcome in test [5], in test [6], in test [7] and in test [8] was inactive.
For the compound `OC(CNc1ccnc(Nc2cccc(OCCCN3CCOCC3)c2)n1)c1ccccc1` (stereo not drawn), the growth inhibition in test [1] was 25%; in test [4] it was 97% (active). Further, the inhibition in test [2] is 48%; in test [3] it was -4%. Besides, the outcome in test [5], in test [6], in test [7] and in test [8] was inactive.
